Measured values from PubChem BioAssay (NCATS).
Where “and” joins values, the source holds several entries; their conditions need not be identical. Equal values may be shown once. Records with an inconclusive call do not appear. Entries that show only a call come without a potency. Calls of active or inactive are those of the source. Unless noted, calls follow the shape of the full dose curve.

Tests used:
[1] = molecular target: Glucocorticoid receptor (Homo sapiens) (UniProt P04150); experiment: qHTS assay for small molecule antagonists of glucocorticoid receptor signaling (AID 588533; active = well fitted inhibition curve with a large enough effect in the signal ratio, with a control signal flat, not every such curve was filed as active; the % refers to the signal ratio;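 also: cells stimulated with 2 nM dexamethasone as agonist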)
Method in brief: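 Antagonist-mode qHTS: compound titrations added to GRE-bla HeLa cells, then dexamethasone 2 nM final; 18 h, 37 C. CCF4 FRET fluorescence normalized to dexamethasone and DMSO; IC50 from Hill fit.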

[2] = qHTS assay for small molecule antagonists of peroxisome proliferator-activated receptor delta signaling (AID 588535; active = well fitted inhibition curve with a large enough effect in the signal ratio, with a control signal flat, not every such curve was filed as active; the % refers to the signal ratio;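 as to max response: cells co-treated with a PPAR-delta agonist as stimulator during compound exposure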); details: HEK293T PPARd-UAS-bla, beta-lactamase FRET ratio, 18 h; 460 nm channel
Method in brief: (§1)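 HEK293T PPAR-delta-UAS-bla cells, 4000/well, 2% charcoal/dextran FBS; 5 h 37 C; cpd titration; 18 h 37 C; CCF4 2 h RT; FI 460/530 nm; Hill fit → IC50, efficacy.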

[3] = molecular target: Peroxisome proliferator-activated receptor delta (Homo sapiens) (UniProt Q03181); experiment: as above
Method in brief: as §1

[4] = molecular target: Vitamin D3 receptor (Homo sapiens) (UniProt P11473); experiment: qHTS assay for small molecule antagonists of vitamin D receptor signaling (AID 588541);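 also: receptor activated by calcitriol during compound treatment; series mostly up to about 77 µM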
Method in brief: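 Antagonist-mode beta-lactamase reporter assay: HEK293T VDR-UAS-bla cells were exposed to titrated compound alongside 1-alpha,25-dihydroxyvitamin D3 at 3 nM final for 16 h. Values were normalized to the 50 nM agonist control and DMSO basal, with IC50 and efficacy from Hill equation fits.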

[5] = qHTS assay for small molecule agonists of retinoid X receptor alpha signaling (AID 588544); details: HEK293T RXRa-UAS-bla, beta-lactamase reporter, 18 h; 530 nm emission
[6] = molecular target: Retinoic acid receptor RXR-alpha (Homo sapiens) (UniProt P19793); experiment: as above
[7] = qHTS assay for small molecule antagonists of retinoid X receptor alpha signaling (AID 588546; active = well fitted inhibition curve with a large enough effect in the signal ratio, with a control signal flat, not every such curve was filed as active; the % refers to the signal ratio;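 also: cells stimulated with 9-cis-retinoic acid as agonist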); details: HEK293T RXRa-UAS-bla, beta-lactamase ratio, antagonist mode; measured here: W530 green channel, cytotoxicity proxy
Method in brief: (§2)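 Beta-lactamase reporter inhibition, read as CCF4 fluorescence ratio (ex 405, em 460/530 nm) after 2 h at RT. HEK293T UAS-bla cells, 2500/well, were stimulated with 9-cis-RA at 500 or 100 nM final alongside test compound for 18 h at 37 C.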

[8] = molecular target: Retinoic acid receptor RXR-alpha (Homo sapiens) (UniProt P19793); experiment: as above; details: HEK293T RXRa-UAS-bla, beta-lactamase ratio, antagonist mode
Method in brief: as §2

[9] = molecular target: Peroxisome proliferator-activated receptor gamma (Homo sapiens) (UniProt P37231); experiment: qHTS assay for small molecule agonists of peroxisome proliferator-activated receptor gamma signaling (AID 588536; active = well fitted curve in the direction sought with a large enough effect in the signal ratio, with a control signal flat, not every such curve was filed as active; the % refers to the signal ratio)
Method in brief: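 HEK293 UAS-bla reporter line, 1% charcoal/dextran FBS; titration, 16 h, 37 C; CCF4 loading 2 h RT; fluorescence 460/530 nm. Normalized to rosiglitazone 2 uM = 100%, DMSO = 0%.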

[10] = molecular target: Peroxisome proliferator-activated receptor gamma (Homo sapiens) (UniProt P37231); experiment: qHTS assay for small molecule antagonists of peroxisome proliferator-activated receptor gamma signaling (AID 588537; active = well fitted inhibition curve with a large enough effect in the signal ratio, with a control signal flat, not every such curve was filed as active; the % refers to the signal ratio; also: potency is read from the fitted curve at half-maximal effect)
Method in brief: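 Antagonist mode, beta-lactamase reporter in HEK293; charcoal/dextran FBS 1%; 3000 cells/well, 37 C 6-6.5 h; cpd titration + rosiglitazone 50 nM final, 16 h 37 C; CCF4, 2 h RT; 460/530 nm; Hill fit → IC50, efficacy.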

Sequence of Retinoic acid receptor RXR-alpha (Homo sapiens) (P19793 whole entry, looked up): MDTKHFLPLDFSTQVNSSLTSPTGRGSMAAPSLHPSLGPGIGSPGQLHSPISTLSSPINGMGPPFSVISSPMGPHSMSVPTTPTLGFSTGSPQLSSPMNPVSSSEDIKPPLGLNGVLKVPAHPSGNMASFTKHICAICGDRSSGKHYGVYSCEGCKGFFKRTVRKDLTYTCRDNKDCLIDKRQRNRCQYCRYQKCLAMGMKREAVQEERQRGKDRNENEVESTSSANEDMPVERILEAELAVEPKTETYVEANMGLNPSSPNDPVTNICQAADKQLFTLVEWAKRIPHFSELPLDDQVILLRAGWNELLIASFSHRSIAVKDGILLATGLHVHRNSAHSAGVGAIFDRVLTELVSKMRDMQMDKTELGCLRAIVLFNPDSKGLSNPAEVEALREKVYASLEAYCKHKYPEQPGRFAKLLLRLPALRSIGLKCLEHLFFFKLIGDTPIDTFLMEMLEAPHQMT
Sequence of Peroxisome proliferator-activated receptor delta (Homo sapiens) (Q03181 whole entry, looked up): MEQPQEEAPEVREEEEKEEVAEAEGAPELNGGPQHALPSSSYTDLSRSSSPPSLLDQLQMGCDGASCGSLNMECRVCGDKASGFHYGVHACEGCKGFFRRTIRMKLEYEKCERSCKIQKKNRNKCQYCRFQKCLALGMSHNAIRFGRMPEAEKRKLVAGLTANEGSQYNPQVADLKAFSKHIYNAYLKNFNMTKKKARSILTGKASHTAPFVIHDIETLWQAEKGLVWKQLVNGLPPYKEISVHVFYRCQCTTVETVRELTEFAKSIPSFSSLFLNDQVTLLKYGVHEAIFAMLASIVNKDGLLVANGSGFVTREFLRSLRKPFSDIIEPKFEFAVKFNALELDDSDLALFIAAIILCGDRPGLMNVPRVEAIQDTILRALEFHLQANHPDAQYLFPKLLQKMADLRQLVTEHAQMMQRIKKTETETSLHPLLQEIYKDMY
Sequence of Vitamin D3 receptor (Homo sapiens) (P11473 whole entry, looked up): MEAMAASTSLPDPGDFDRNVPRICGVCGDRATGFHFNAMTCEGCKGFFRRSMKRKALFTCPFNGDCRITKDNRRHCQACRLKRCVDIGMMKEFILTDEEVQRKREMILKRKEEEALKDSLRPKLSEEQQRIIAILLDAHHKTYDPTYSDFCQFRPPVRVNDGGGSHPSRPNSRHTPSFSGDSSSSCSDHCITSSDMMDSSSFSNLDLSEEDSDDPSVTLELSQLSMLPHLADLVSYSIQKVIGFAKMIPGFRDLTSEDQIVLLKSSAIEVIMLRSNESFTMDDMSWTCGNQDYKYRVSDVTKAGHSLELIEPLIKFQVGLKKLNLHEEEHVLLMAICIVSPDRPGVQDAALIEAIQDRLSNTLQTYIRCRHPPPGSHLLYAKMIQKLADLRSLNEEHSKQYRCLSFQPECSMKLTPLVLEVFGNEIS
Sequence of Glucocorticoid receptor (Homo sapiens) (P04150 whole entry, looked up): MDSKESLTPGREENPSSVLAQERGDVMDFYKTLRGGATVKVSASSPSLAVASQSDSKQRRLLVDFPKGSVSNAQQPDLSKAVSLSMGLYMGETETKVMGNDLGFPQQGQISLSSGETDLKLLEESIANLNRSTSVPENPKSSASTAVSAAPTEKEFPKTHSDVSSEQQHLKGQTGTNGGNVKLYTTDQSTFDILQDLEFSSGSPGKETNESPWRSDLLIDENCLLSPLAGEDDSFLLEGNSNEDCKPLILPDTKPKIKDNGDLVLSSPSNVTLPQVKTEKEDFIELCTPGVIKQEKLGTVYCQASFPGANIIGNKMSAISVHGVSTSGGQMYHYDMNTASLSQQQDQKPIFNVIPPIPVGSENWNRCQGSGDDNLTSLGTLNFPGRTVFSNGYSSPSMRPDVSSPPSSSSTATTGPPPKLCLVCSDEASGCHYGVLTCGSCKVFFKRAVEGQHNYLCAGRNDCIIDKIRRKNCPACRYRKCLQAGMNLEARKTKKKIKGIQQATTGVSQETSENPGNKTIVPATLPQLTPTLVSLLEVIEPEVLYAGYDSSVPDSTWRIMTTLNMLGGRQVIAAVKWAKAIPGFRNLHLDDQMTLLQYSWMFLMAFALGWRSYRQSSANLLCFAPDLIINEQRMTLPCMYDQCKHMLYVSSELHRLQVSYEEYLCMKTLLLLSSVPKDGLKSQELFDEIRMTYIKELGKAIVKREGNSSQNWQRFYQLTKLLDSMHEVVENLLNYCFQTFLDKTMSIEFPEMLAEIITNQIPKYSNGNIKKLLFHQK
Sequence of Peroxisome proliferator-activated receptor gamma (Homo sapiens) (P37231 whole entry, looked up): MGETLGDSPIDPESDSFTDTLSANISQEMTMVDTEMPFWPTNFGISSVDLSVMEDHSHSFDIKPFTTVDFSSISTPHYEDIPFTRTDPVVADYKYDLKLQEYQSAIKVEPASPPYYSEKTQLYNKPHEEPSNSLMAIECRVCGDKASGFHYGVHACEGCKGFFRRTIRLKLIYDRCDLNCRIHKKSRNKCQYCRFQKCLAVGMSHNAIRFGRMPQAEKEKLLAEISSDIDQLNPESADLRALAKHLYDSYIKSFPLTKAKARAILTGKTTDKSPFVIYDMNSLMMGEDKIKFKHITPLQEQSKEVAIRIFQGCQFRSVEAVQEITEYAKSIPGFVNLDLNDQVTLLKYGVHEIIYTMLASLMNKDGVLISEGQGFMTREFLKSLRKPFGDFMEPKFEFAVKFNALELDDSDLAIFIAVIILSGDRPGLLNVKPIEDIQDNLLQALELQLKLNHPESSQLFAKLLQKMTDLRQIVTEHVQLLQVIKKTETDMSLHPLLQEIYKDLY

| SMILES | outcome [1] | max response [2] | outcome [3] | outcome [4] | max response [5] | outcome [6] | max response [7] | max response [8] | outcome [9] | Potency [10] |
| --- | --- | --- | --- | --- | --- | --- | --- | --- | --- | --- |
| CCc1cc(C(N)=S)ccn1 | inactive | -62.7% and 18.6% | inactive | inactive | -5.67% | inactive | -0.783% | 10.8% (inactive) |  |  |
| CC1=NN(c2ccccc2)C(=O)C1 | inactive | -24.3% | inactive |  |  |  | 3.18% | 23.1% (inactive) | inactive |  |
| O=C(O)c1cc(=O)[nH]c(=O)[nH]1 |  |  |  |  | 0.884% | inactive | 2.15% | 5.81% (inactive) | inactive |  |
| N[C@@H](Cc1ccc(O)c(O)c1)C(=O)O | inactive |  |  | inactive | -21.2% | inactive | -19.3% | 0.985% (inactive) | inactive | inactive |
| Cc1noc(NS(=O)(=O)c2ccc(N)cc2)c1C |  | 23.8% and 11.7% | inactive |  | 3.43% | inactive | 9.97% and -11.9% | 10.6% (inactive) and -8.28% (inactive) | inactive | inactive |
| NC(N)=NC(N)=NCCc1ccccc1 |  | -11.9% and 9.95% | inactive |  | 8.58% and 2.73% | inactive | 0.584% and 0.821% | 19.7% (inactive) and -15.5% (inactive) | inactive | inactive |
| O=C(N[C@H](CO)[C@H](O)c1ccc([N+](=O)[O-])cc1)C(Cl)Cl |  | -4.34% and 5.8% | inactive |  | -13.6% | inactive | -5.3% and -7.21% | 39.9% (inactive) and -11.1% (inactive) | inactive | inactive |
| CN(C)c1ccc(C(=C2C=CC(=[N+](C)C)C=C2)c2ccc(N(C)C)cc2)cc1 |  |  |  | inactive |  |  |  |  |  | 44.7 µM (active) |
| Cc1ccnc2c1NC(=O)c1cccnc1N2C1CC1 | inactive | 14.9% | inactive | inactive | 12% | inactive | -4.35% | 11.4% (inactive) | inactive |  |
| COc1ccc2cc3[n+](cc2c1OC)CCc1cc2c(cc1-3)OCO2 |  |  |  | inactive |  |  | 2.18% | -28% (inactive) | inactive |  |
